An excerpt weighted towards active compounds, which were near 21% of everything screened.
DRD3 agonist: D3 dopamine receptor (human) agonism | max activation, % | 410,000 tested, 0.58% active | P35462 | D3R DiscoveRx beta-arrestin cells, luminescence, 90 min; in the data active = max activation above about 30%
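Agonist mode: compounds and dopamine controls were applied to plated cells for 90 min at 37 degrees C after an overnight attachment at 1500 cells/well. Luminescent read-out followed 30 - 60 minutes at room temperature with DiscoveRx detection reagent.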
DT40 TDP1 no CPT: qHTS for Inhibitors of human tyrosyl-DNA phosphodiesterase 1 (TDP1): qHTS in cells in absence of CPT; DT40 Tdp1-/- hTDP1 cells, no CPT, ATP luminescence, 48 h; Potency, µM (top dose mostly 46.2 µM), usual class: inhibitors; 420,000 tested, 15% active; AID 686978, 2013; note: nearly all actives have a fitted effect of over 55% in size
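Compound effects on proliferation are scored in DT40 Tdp1-/-;hTDP1 cells in the absence of CPT. ATP levels (CellTiter-Glo luminescence) are recorded after a ≥48 hr, 37 °C incubation.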
IL-1B inflam inh: inflammasome signaling inhibition, IL-1 beta readout; AID 743279; THP-1 LPS/ATP IL-1B secretion, AlphaLISA, 16 h; hits give low values; activity change, % at 57.5 µM; 360,000 tested, 4.7% active; in the data active = activity change below about -50%; inconclusive = mostly about -30% to -49%
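THP-1 cells pretreated 1 hr with compounds (up to 57.5 uM final), then stimulated with LPS (250 ng/mL final) plus ATP (1.25 mM final); secreted IL-1B measured by AlphaLISA after 16 hr, decreased signal indicating inhibition.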
DT40 TDP1 CPT: DT40-hTDP1 cell growth loss with CPT; chicken DT40 Tdp1-/-;hTDP1 cells + 20 nM CPT, ATP luminescence, 48 h; Potency, µM (titrated, usually from 46.2 µM), hits mostly inhibitors; 420,000 tested, 12% active; note: nearly all actives have a fitted effect of over 55% in size
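Chicken DT40 Tdp1-/- cells stably complemented with human TDP1 were seeded at 400 cells/well in medium containing 20 nM camptothecin, exposed to pin-transferred compounds, and grown at 37 °C for at least 48 hr. Viability was read as ATP luminescence.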
ClpP mod: qHTS Assay for Activators of ClpP; purified B. subtilis ClpP, FRET peptide cleavage, 20 min; Potency, µM (highest dose often 57.5 µM); AID 651965, 2013; 340,000 tested, 1.9% active; active = well fitted falling curve with a large enough effect; inconclusive = small, poorly fitted or top-dose-only effect; inactive = no such curve, though single readings can be large or run the other way; note: the source files actives as falling curves though it sought activators and does not explain the sign; nearly all actives have a fitted effect of over 65% in size
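Buffer: 100 mM Tris/HCl pH8, 100 mM KCl, 0.05% low protease BSA, 2.5% glycerol, 0.01% Tween-20. ClpP 10 microg/mL final; 20 min RT; delta FRET normalized to ADEP and DMSO controls.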
DRD3 antagonist: D3 dopamine receptor (human) antagonism. max response, negative = inhibition, %. D3R cells, DiscoveRx beta-arrestin luminescence, antagonist mode; hits give low values. 360,000 tested, 2.5% active. AID 652054; in the data active = max response below about -50%; inconclusive = no clear call, values can overlap the other calls
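Cells plated overnight at 1500 cells/well, then exposed to library compounds with dopamine controls for 90 minutes at 37 degrees C. DiscoveRx reagent added for 30–60 minutes at room temperature; luminescence read, quantitative HTS format.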
Numbers stand for hits. Unless noted, calls come from the whole dose curve; as a rule, active = well fitted inhibition curve with a large enough effect; inconclusive = small, poorly fitted or top-dose-only effect; inactive = flat fitted curve, though single readings scatter.

Screening COc1cc(/C=C/C(=O)NCCc2ccc(S(N)(=O)=O)cc2)ccc1OCC#N returned DRD3 agonist inactive, DT40 TDP1 no CPT inactive, IL-1B inflam inh inactive, DT40 TDP1 CPT 18µM, ClpP mod inactive and DRD3 antagonist inactive.
For CCOc1ccc(C(=O)NCCc2csc(-c3ccc(C(F)(F)F)cc3)n2)cc1OCC the results were DRD3 agonist inactive, DT40 TDP1 no CPT 15µM, DT40 TDP1 CPT inconclusive and ClpP mod inactive.
`Cc1ccc2c(c1)=N/C(=N\c1[nH]c(O)c3ccccc13)N=2` gave DRD3 agonist inactive, DT40 TDP1 no CPT 3.7µM, IL-1B inflam inh -102, DT40 TDP1 CPT 4.1µM, ClpP mod inactive and DRD3 antagonist inactive.
`Cc1ccc2c(c1)-c1onc(C(=O)N3CCN(c4cc(Cl)ccc4C)CC3)c1CO2` gave DRD3 agonist inactive and ClpP mod inactive.
Screening Cc1cnn(C(=O)c2cc(-c3ccccc3)nc3ccccc23)c1 returned DRD3 agonist inactive, DT40 TDP1 no CPT inactive, IL-1B inflam inh inactive, DT40 TDP1 CPT inactive, ClpP mod inactive and DRD3 antagonist inactive.
Screening Cc1c(Cl)cccc1Nc1nc(NCCO)c2ccccc2n1 returned DRD3 agonist inactive, DT40 TDP1 no CPT inconclusive, IL-1B inflam inh -108, DT40 TDP1 CPT inconclusive and DRD3 antagonist inactive.
For O=C(NC(Cc1ccccc1)C(=O)N1CCN(c2ccccc2O)CC1)c1ccccc1 (configuration not stated) the results were DRD3 agonist inactive, DT40 TDP1 no CPT 16µM, IL-1B inflam inh inactive, DT40 TDP1 CPT inconclusive and DRD3 antagonist inactive.
Screening CN(CC(=O)Nc1ccccc1Cl)C(=O)c1ccc(-c2cccc(C(F)(F)F)c2)o1 returned DRD3 agonist inactive, DT40 TDP1 no CPT inconclusive, IL-1B inflam inh inactive, DT40 TDP1 CPT inconclusive, ClpP mod inactive and DRD3 antagonist inactive.
For CCC(=O)N[C@@H]1CC[C@@H](CCNC(=O)Nc2ccc(F)cc2)O[C@@H]1CO the results were DRD3 agonist inactive, DT40 TDP1 no CPT inactive, IL-1B inflam inh inactive, DT40 TDP1 CPT inactive, ClpP mod inactive and DRD3 antagonist inactive.
For CC(C)(C)c1ccc(C(=O)NCC(c2cccnc2)N2CCc3ccccc3C2)cc1 (configuration not stated) the results were DRD3 agonist inactive, DT40 TDP1 no CPT 1.8µM, DT40 TDP1 CPT 2.3µM and ClpP mod inactive.
O=C(Cn1ccc2cc(S(=O)(=O)N3CCCCC3)ccc21)NCc1ccccc1Cl was read as DRD3 agonist inactive, DT40 TDP1 no CPT 21µM, DT40 TDP1 CPT 18µM and ClpP mod inactive.
For COC(=O)[C@]12CCCCC=C1N(Cc1ccco1)C(=O)[C@H](CC(=O)NCc1cccc(C(F)(F)F)c1)C2 the results were DRD3 agonist inactive, DT40 TDP1 no CPT inconclusive, IL-1B inflam inh inactive, DT40 TDP1 CPT inconclusive, ClpP mod inactive and DRD3 antagonist inactive.
Screening CCOC(=O)c1c(CN2CCCCC2)n(C)c2cc(Br)c(O)c(CN(C)C)c12 returned DRD3 agonist inactive, DT40 TDP1 no CPT inconclusive, IL-1B inflam inh inactive, DT40 TDP1 CPT 18µM, ClpP mod inactive and DRD3 antagonist -68.
For C[C@H](CO)N1C[C@H](C)[C@H](CN(C)C(=O)NC2CCCCC2)Oc2ncc(Br)cc2C1=O the results were DRD3 agonist inactive, DT40 TDP1 no CPT inactive, IL-1B inflam inh inactive, DT40 TDP1 CPT inactive, ClpP mod inactive and DRD3 antagonist inactive.
For O=C(NCCN1C(=O)S/C(=C/c2cccnc2)C1=O)c1cccs1 the results were DRD3 agonist inactive, DT40 TDP1 no CPT inconclusive, IL-1B inflam inh inconclusive, DT40 TDP1 CPT inconclusive, ClpP mod inactive and DRD3 antagonist inactive.
For Cc1ccsc1CN(C(=O)c1ccc(OCC(C)C)cc1)C1CCS(=O)(=O)C1 (configuration not stated) the results were DRD3 agonist inactive, DT40 TDP1 no CPT 15µM, DT40 TDP1 CPT inconclusive and ClpP mod inactive.
For COc1cc(/C=N/c2oc(-c3ccccc3)cc2C#N)ccc1O the results were DRD3 agonist inactive, DT40 TDP1 no CPT inactive, IL-1B inflam inh inactive, DT40 TDP1 CPT inactive, ClpP mod 3.55µM and DRD3 antagonist inactive.
For CC(=O)N1CC(C)Sc2ccc(S(=O)(=O)NCc3ccc(F)cc3)cc21 (configuration not stated) the results were DRD3 agonist inactive, DT40 TDP1 no CPT inconclusive, IL-1B inflam inh inactive, DT40 TDP1 CPT inconclusive, ClpP mod inactive and DRD3 antagonist inactive.
`CCCCC(=O)N(C)c1c(C)nc2ccc(C(=O)N3CCN(C(=O)c4ccco4)CC3)cn12` gave DRD3 agonist inactive, DT40 TDP1 no CPT inactive, IL-1B inflam inh -54.2, DT40 TDP1 CPT inactive, ClpP mod inactive and DRD3 antagonist inactive.
`O=C(C1CCCCC1)N1CCC(c2nc3c(nnn3Cc3ccccc3Cl)c(=O)[nH]2)CC1` gave DRD3 agonist inactive, DT40 TDP1 no CPT inactive, IL-1B inflam inh inactive, DT40 TDP1 CPT inactive, ClpP mod inactive and DRD3 antagonist inactive.
O=C(NCC1CCCCC1)c1cccc(-c2ccc(O)cc2)c1 was read as DRD3 agonist inactive, DT40 TDP1 no CPT 20.6µM, IL-1B inflam inh -52.7, DT40 TDP1 CPT inconclusive and DRD3 antagonist inactive.
For CC(=O)Nc1cccc(-c2csc(Nc3ccc(C)cn3)n2)c1 the results were DRD3 agonist inactive, DT40 TDP1 no CPT inconclusive, IL-1B inflam inh -100, DT40 TDP1 CPT inactive, ClpP mod inactive and DRD3 antagonist inactive.
Clc1cccc(-c2nc(NCCCN3CCOCC3)c3ccccc3n2)c1 was read as DRD3 agonist inactive, DT40 TDP1 no CPT 23µM, IL-1B inflam inh inconclusive, DT40 TDP1 CPT inconclusive, ClpP mod inactive and DRD3 antagonist inactive.
O=C(c1ccc2c(c1)N(Cc1cccc(Cl)c1)C(=O)c1ccccc1S2(=O)=O)N1CCCCCC1 was read as DRD3 agonist inactive, DT40 TDP1 no CPT 23µM, DT40 TDP1 CPT 18µM and ClpP mod inactive.
Screening CC(SCC(=O)NC(C)C1CC2CCC1C2)C(=O)O (configuration not stated) returned DRD3 agonist inactive, DT40 TDP1 no CPT inactive, IL-1B inflam inh inactive, DT40 TDP1 CPT inactive, ClpP mod inactive and DRD3 antagonist inactive.
Screening CCn1c2ccccc2c2nnc(SCc3ccccc3)nc21 returned DRD3 agonist inactive, DT40 TDP1 no CPT inconclusive, IL-1B inflam inh inactive, DT40 TDP1 CPT inconclusive, ClpP mod inactive and DRD3 antagonist inactive.
CC(=O)N1CCN(C(=O)c2ccc(NS(=O)(=O)c3ccc(Cl)c(Cl)c3)cc2)CC1 was read as DRD3 agonist inactive, DT40 TDP1 no CPT inactive, IL-1B inflam inh inactive, DT40 TDP1 CPT inactive, ClpP mod 14µM and DRD3 antagonist inactive.
Screening S=C(NCc1ccccc1)Nc1nccs1 returned DRD3 agonist inactive, DT40 TDP1 no CPT 4.6µM, IL-1B inflam inh inactive, DT40 TDP1 CPT 5.2µM and DRD3 antagonist inconclusive.
CCOc1ccc(CCNS(=O)(=O)c2cc(Br)cc3c2N(C(C)=O)CC3)cc1OCC was read as DRD3 agonist inactive, DT40 TDP1 no CPT inconclusive, DT40 TDP1 CPT inactive and ClpP mod inactive.

Screens: PubChem, National Center for Advancing Translational Sciences (NCATS)
